# Assay results reported in PubChem BioAssay AID651791 (National Center for Advancing Translational Sciences (NCATS), 2012).
# Results filed as inconclusive are left out. Active and inactive are the calls of the source. The call rests on the fitted dose curve; in most records, active means well fitted inhibition curve with a large enough effect; inconclusive means small, poorly fitted or top-dose-only effect; inactive means no such curve, though single readings can be large or run the other way.
# Assay: InCell qHTS Assay for Inhibitors of the mTORC1 Signaling Pathway in MEF (Tsc2-/-, p53-/-) Cells: Hit Validation;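 further: phospho-S6 Ser235/236 signal normalized to propidium iodide cell count per well; nearly all actives have a fitted effect of over 75% in size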
# Conditions: phospho-rpS6 immunofluorescence, 24 h; activity change, negative = inhibition: at 38.3 µM (top of the series)
# Potency means the concentration at half of the fitted maximal effect.
SMILES,"activity change, negative = inhibition [%]",Potency
CCCCOC(=O)c1ccc(NC(=O)c2ccc3c(c2)CCN3S(=O)(=O)c2ccccc2)cc1,-100,–
FC(F)(F)c1cccc(Nc2c3c(nc4ccc(Cl)cc24)CCC3)c1,-100,–
CCOc1ccc(CCNCc2c(C(=O)O)n(Cc3ccc(C)cc3)c3cc(OC)ccc23)cc1,-100,–
O=C(CN1C(=O)C(c2ccc(F)cc2)=NC12CCCCCC2)Nc1ccccc1Cl,-100,–
COCCCNc1ncnc2c1cnn2-c1ccc(F)cc1,-100,–
CCCCN1C(=O)C(O)(CC(=O)c2ccc(CC)cc2)c2cc(Br)ccc21 (stereo not given),-23.7,–
Cc1ccccc1CN1C(=O)C(O)(CC(=O)c2ccccc2)c2cc(Cl)ccc21 (stereo not given),-2.04,–
CCc1ccc(NC(=O)CSc2nccn2C2CCCC2)cc1,-100,–
CCN(CC)CCOC(=O)c1ccc(NC(=O)c2nn(-c3ccc(C)cc3)c(=O)c3c2c2ccccc2n3C)cc1,–,3.29 µM (active)
Cc1nn(CCCC(=O)NCc2ccccc2)c(=O)c2c1sc1ccccc12,-100,–
CC(C)N(C(=O)CSc1nc2ccc(Cl)cc2[nH]1)c1ccccc1,-100,–
CCCCOc1cccc(C(=O)N2CCN(CCc3ccncc3)CC2)c1,-100,–
CCc1ccc(CNc2ncc(-c3cccc(OC)c3)n2C)cc1,-100,–
Cc1ccc(CN(Cc2ccco2)C(=O)c2cccc(C)c2)cc1,-100,–
Cc1ccc(NC(=O)CCNS(=O)(=O)c2cccc3nonc23)cc1Cl,-100,–
Cc1cccc(CN2CCc3nc(N4CCN(c5ccccn5)CC4)ncc3C2)c1,-100,–
Cn1ccc2c(OCC(=O)Nc3ccc(OC(F)(F)F)cc3)cccc2c1=O,-100,–
CCN(CC)CCNC(=O)c1ccc(Cn2c(=O)c3cccn3c3cccnc32)cc1,-100,–
CCN1CCC(N(Cc2ccc(F)cc2)C(=O)Nc2ccc(C)c(F)c2)CC1,-100,–
CC(C)Oc1ccc(CNC(=O)c2ccc3nc(SCc4ccc(F)cc4)n(C)c3c2)cc1,-100,–
COc1ccc(-c2nnc(SCC(=O)NCc3ccccc3)nc2-c2ccc(OC)c(OC)c2)cc1OC,-100,–
O=S(=O)(NCC(c1ccco1)N1CCN(c2ccc(F)cc2)CC1)c1ccccc1 (stereo not given),-100,–
COc1ccc(-c2nc(C)c(CCNC(=O)c3ccccc3Br)s2)cc1OC,-100,–

SMILES,"activity change, negative = inhibition [%]",Potency
COc1ccc(CC(=O)Nc2sc3c(c2C(=O)Nc2cccc(C)c2)CCCCC3)cc1,-17.5,–
Cc1ccc(OCC(O)Cn2c(=N)n(CCN3CCCCC3)c3ccccc32)cc1 (stereo not given),–,16.5 µM (active)
CN(C)c1ccc(NC(=O)Cn2cc(S(=O)(=O)Cc3ccccc3Cl)c3ccccc32)cc1,-29.2,–
COc1cc(Cl)c(C)cc1NC(c1ccccc1)c1nnc(-c2ccccc2Cl)o1 (stereo not given),-100,–
Cc1cccc(N(CC(=O)NCCSc2ccc(Cl)cc2)S(=O)(=O)c2ccccc2)c1C,-100,–
COC(=O)c1cccc(-n2c(CCC(=O)O)ccc2-c2ccc(OC)cc2)c1,-100,–
CCS(=O)(=O)c1ccccc1C(=O)N(Cc1cccnc1)c1nc2cc(C)c(C)cc2s1,-100,–
O=C(CS(=O)(=O)c1cccc2nsnc12)NCc1ccc(Cl)cc1,-100,–
O=C(NCc1ccc(F)cc1)c1ccc2c(Cl)c3c(nc2c1)CCCC3,-100,–
Fc1ccc(Nc2nc3nonc3nc2Nc2cccc(C(F)(F)F)c2)cc1,-100,–
Cc1cccc(C2C=C(c3ccc(C)c(C)c3)Nc3nnnn32)c1 (stereo not given),-17.1,–
COc1cc(C(=O)NC(c2ccccc2Cl)c2cc(Cl)c3cccnc3c2O)cc(OC)c1OC (stereo not given),-100,–
CCOc1ccc(S(=O)(=O)N(C(=O)c2ccncc2)c2ccc3oc(C)c(C(=O)OC)c3c2)cc1,-100,–
CN(C(=O)CSc1nc2ccc(NC(=O)COc3ccc(F)cc3)cc2s1)c1ccccc1,-100,–
CCc1nn(CC(=O)NCc2ccccc2Cl)c(=O)c2cccn12,-100,–
CC1=Nc2cc(C(=O)NC3CCCC3)ccc2Sc2ccc(Cl)cc21,-100,–
CCCc1oc2ccc(NS(=O)(=O)c3ccc(OCC)cc3)cc2c1C(=O)OCC,-100,–
O=C(Nc1ccccc1)N(Cc1cccc(Cl)c1)c1ccccn1,-100,–
CCOc1cccc(C2CC(=O)Nc3cc4c(cc32)OCCO4)c1 (stereo not given),-14.6,–
Cc1cccc(NC(c2cccc(Cl)c2)c2ccc3cccnc3c2O)n1 (stereo not given),-100,–
Cc1cc(C)c(NC(=O)c2sc3nc(C)cc(C)c3c2NC(=O)c2ccccc2)c(C)c1,-100,–
COc1ccc(NC(=O)CSc2c3c(nc4ccccc24)CCC3)c(OC)c1,-100,–
